This is a sample that favours compounds with a hit; in the whole collection about 8% have one here.
HT1080 IDH1KD tx = toxicity to HT-1080 IDH1 knockdown cells (counter line) | Potency, µM (doses to about 46.1 µM), without a hit: at the top dose activity, negative = toxicity, most hits filed as cytotoxic | AID 686971 | HT-1080 IDH1 knockdown viability, ATP luminescence, 48 h | 360,000 tested, 2% active;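 further: 0% = DMSO wells and -100% = cell-free medium wells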
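Cytotoxicity counter-line: IDH1KD HT-1080, 48 h, CellTiter-Glo. Curves classed by r2, magnitude and activity.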
KB-3-1 cytotox = KB-3-1 parental cell cytotoxicity | 400,000 tested, 1.4% active | KB-3-1 viability, CellTiter-Glo ATP luminescence, 72 h | AID 1347075 | Potency, µM (highest dose often 46.1 µM), actives largely listed as cytotoxic; further: on the % scale 0 is the no-effect control and ±100 the full control effect; nearly all actives have a fitted effect of over 60% in size
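Viability of parental KB-3-1 cells, measured by CellTiter-Glo luminescence, followed a 72 h incubation at 37 °C with pinned compounds in phenol-red-free DMEM containing 10% FBS.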
HT1080NT lethal = kills 2HG-producing HT-1080-NT fibrosarcoma cells; HT-1080-NT fibrosarcoma viability, CellTiter-Glo ATP luminescence, 48 h; Potency, µM (top dose mostly 46.1 µM), without a hit: at the highest dose activity, negative = less viability, hits mostly cytotoxic; 360,000 tested, 1.6% active;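 further: NT is the 2HG producing partner of a matched IDH1 knockdown line; 0% = DMSO-treated cells and -100% = media-only wells without cells; nearly all actives have a fitted effect of over 55% in size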
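Viability of the 2HG-overproducing fibrosarcoma line after 48 hours of compound exposure at 37 degrees C was determined by luminescence with CellTiter-Glo, and concentration-effect curves were then fitted and categorized.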
SW480 rereplic = inducers of DNA re-replication in SW480 colon cancer cells. SW480 DNA re-replication, Hoechst DNA content imaging, 48 h. Potency, µM (series often up to 46.1 µM), for the others: top-dose re-replication activation, hits mostly activators. 340,000 tested, 1.8% active; further: % of control where 0% means no effect; nearly all actives have a fitted effect of over 55% in size
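Image-based DNA-content assay: after two days of treatment, nuclei were labelled with the DNA dye Hoechst and imaged, and hits were compounds raising the count of nuclei showing high fluorescence intensity.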
KB-V1 cytotox = kills drug-selected multidrug resistant KB-V1 cells; KB-V1 MDR cells viability, CellTiter-Glo, 72 h; 400,000 tested, 3.4% active; Potency, µM (series often up to 46.1 µM), actives largely listed as cytotoxic; further: on the % scale 0 is the no-effect control and ±100 the full control effect; nearly all actives have a fitted effect of over 60% in size
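Cytotoxicity via CellTiter-Glo luminescence after 72 h compound exposure at 37 degrees C. Cells: drug-selected KB-V1 line, DMEM phenol-red free plus 10% FBS. Compounds tested at multiple concentrations; normalized data fitted to concentration-effect curves.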
MCF10A rerep = induces DNA re-replication in MCF 10a normal breast cells; MCF 10A DNA re-replication, Hoechst nuclear intensity, 48 h; Potency, µM (doses to about 46.1 µM), without a hit: at the top dose activity, positive = re-replication, usual class: activators; 350,000 tested, 2.9% active; further: % of control where 0% means no effect; nearly all actives have a fitted effect of over 50% in size
The depositor's hits bear a star; i = inactive; ? = inconclusive; · = no result shown; ! = a repeat was not active. The call rests on the fitted dose curve; in most records, active means well fitted curve in the direction sought with a large enough effect; inconclusive means small, poorly fitted or top-dose-only effect, or another doubt; inactive means no such curve, though single readings can be large; an effect the other way counts as inactive or inconclusive. Potency means the concentration at half of the fitted maximal effect.

SMILES	HT1080 IDH1KD tx	KB-3-1 cytotox	HT1080NT lethal	SW480 rereplic	KB-V1 cytotox	MCF10A rerep
CCOc1ccc2nc(NCCCNS(=O)(=O)c3ccccc3)c(C#N)cc2c1	2.2%	?	-0.8%	7.31µM*	?	2.91µM*
COc1ccccc1C1N=C(Nc2nc3ccccc3o2)NC2=C1C(=O)CC(C)(C)C2 (stereo not drawn)	·	i	·	·	?	·
CCNS(=O)(=O)c1ccc(CCC(=O)N2CCN(Cc3ccccc3)CC2)cc1	11.0%	i	1.9%	-12.5%	i	-5.8%
CSc1ncc(C(=O)NCc2ccc(C)cc2)c(-c2ccccc2)n1	·	i	·	·	i	·
Nc1c(Cl)ncnc1N1CCN(c2ncnc(Cl)c2N)CC1	-1.6%	i	-2.6%	0.231µM*	i	0.2%
COc1ccc2c(c1)sc1nc(-c3ccccc3)cn12	4.61µM*	2.31µM*	2.59µM*	?	?	?
COc1cc(-c2noc(C)c2/C=C/c2ccc(OC(C)=O)cc2)cc(OC)c1OC	0.517µM*	0.731µM*	0.366µM*	?	1.3µM*!	?
COc1ccc(C)cc1NC(=O)C1CCN(S(=O)(=O)c2ccc3[nH]c4c(c3c2)CCCCC4)CC1	·	i	·	·	i	·
CCCCn1c(=O)nc2n(-c3ccccc3C)c3ccccc3cc-2c1=O	8.9%	i	7.7%	?	10.3µM*	0.9%
CCc1cccc2c(C(=O)COC(=O)c3c(C)noc3C)c[nH]c12	?	i	?	?	?	23.1µM*
CN(C)CCNc1nc(-c2ccccc2)c2c(c1C#N)CC(C)(C)OC2	-0.3%	i	-1.9%	2.2%	i	5.4%
CCC(NC(C)C)C(O)c1ccc(O)c(O)c1 (stereo not drawn)	-11.9%	i	-25.9%	1.6%	i	-31.9%
CCCCc1oc2ccccc2c1C(=O)c1cc(I)c(OCCN(CC)CC)c(I)c1	?	i	?	23.1µM*!	i	9.2µM*!
CCCN(CCC)S(=O)(=O)c1ccc(NC(=O)c2cc(C(=O)OC)cc([N+](=O)[O-])c2)cc1	-3.9%	i	-6.7%	4.7%	10.3µM*	18.9%
COc1ccc(NC(=O)CN(C)S(=O)(=O)c2ccc(C(=O)N3CCOCC3)s2)cc1	·	i	·	·	i	·
Oc1ccc(/C=N/Nc2nccnc2Cl)cc1	25.9µM*	16.4µM*	16.4µM*	0.9%	?	13.1%
CN1CCCc2ccccc21	·	i	·	·	i	·
CCN1CCN(c2nc(Nc3cccc(OC)c3)nc(N)c2[N+](=O)[O-])CC1	?	?	?	16.4µM*	i	27.7%
CC(=O)C1=C(O)C(=O)N(c2ccc(Br)cn2)C1c1ccc(F)cc1 (stereo not drawn)	26.2%	i	?	7.31µM*	?	9.1%
CCOC(=O)c1c(CSc2nc(C)cc(C)c2C#N)n(C)c2cc(Br)c(OC(C)=O)cc12	5.2%	?	?	1.1%	?	5.3%
CC1CCN(CC[S-])CC1.O.O.[Cl][Pt]	·	13µM*	·	·	?	·
Cc1ccc(NC(=O)/C=C/c2ccc([N+](=O)[O-])s2)c(C)c1	2.31µM*	?	2.59µM*	4.61µM*	i	1.64µM*
CC(C)C(=O)NC(NC(=S)Nc1cccc2cccnc12)C(Cl)(Cl)Cl (stereo not drawn)	-7.7%	i	-8.3%	1.5%	23.1µM*	6.0%
Cc1cc(C)c(NC(=O)C(=O)NCC(c2cccnc2)N2CCN(c3ccccc3F)CC2)c(C)c1 (stereo not drawn)	·	i	·	·	i	·
CCCN(CCC)c1nc(NC2CCN(C(=O)OCC)CC2)nc(OC)n1	?	?	?	16.7%	16.4µM*	15.4%
SMILES	HT1080 IDH1KD tx	KB-3-1 cytotox	HT1080NT lethal	SW480 rereplic	KB-V1 cytotox	MCF10A rerep
COc1cc(/C=C/[N+](=O)[O-])ccc1OCc1cccc(C(=O)O)c1	?	i	?	?	i	10.3µM*
S=C(NC1CCCCC1)N(CCc1nc2ccccc2[nH]1)C1CCCC1	-26.4%	?	-15.0%	3.4%	16.4µM*	14.7%
Cc1ccc(C(=O)O/N=C(\N)c2ccccn2)c(C)c1	14.6µM*	?	16.4µM*	?	?	7.31µM*
CN1CCc2c(C#N)c(N3CCCCC3)nc(NCc3ccccc3)c2C1	?	?	?	?	?	18.4µM*
COC(=O)c1cc(NS(=O)(=O)c2cc(Br)cc3c2N(C(C)=O)CC3)cc(C(=O)OC)c1	·	i	·	·	i	·
Cc1ccc(NC(=O)CCCc2nnc3n(C)c(=O)c4sccc4n23)cc1F	·	i	·	·	i	·
CN(N)c1nc(-c2ccccc2)nnc1C(F)(F)F	8.1%	i	-1.1%	1.3%	i	15.4%
CCN(CC)C(=S)NC(=O)c1cc(OC)c(OC)c(OC)c1	-11.1%	i	23.1µM*	4.6%	i	-7.1%
CCCn1c(=O)n(-c2ccccc2Cl)c(=O)c2sc3ccccc3c21	·	i	·	·	i	·
O=C(CSCc1ccc(Cl)cc1)N/N=C/c1ccc(OCC(=O)Nc2ccccc2)cc1	-21.8%	i	-12.4%	0.3%	i	2.4%
COc1ccc(NC(=O)c2cccc3c(=O)c4c([nH]c23)CCCC4)cc1	·	i	·	·	i	·
Cc1ccnc2c(Cl)cccc12	·	i	·	·	i	·
c1ccc(-c2nnnn2-c2ccccc2)cc1	-0.1%	i	4.6%	?	i	4.0%
COc1cc(C2NC(=O)NC(c3ccccc3)=C2C(C)=O)cc(Cl)c1OCC(=O)O (stereo not drawn)	10.6%	i	2.4%	1.2%	i	10.9%
CCCc1cnc(Nc2nc(C(N)Cc3ccc(C(F)(F)F)cc3)cs2)nc1 (stereo not drawn)	?	?	16.4µM*	·	?	·
CCc1ccc(C(=O)CSc2nc(-c3ccccc3)nc3c2CCCC3)cc1	·	i	·	·	i	·
O=C1[C@@H]2C[C@@H]3C[C@H]1C[C@@](O)(C3)C2	·	·	·	1.6%	·	3.8%
CC(=O)Oc1ccc(/C=C2/SC(=S)N(Cc3ccccc3)C2=O)cc1	20.4%	i	22.5%	-36.5%	i	3.26µM*
Cc1ccc([N+](=O)[O-])c(OCCN2CCC(Cc3ccccc3)CC2)c1	16.4µM*	?	20.6µM*	24.0%	20.6µM*	?
